High-throughput results from PubChem.
In the library only some 15% were active in any assay of this set; here they are far more common.
ELG1 repair inh = blocks ELG1-dependent DNA repair in HEK293T cells; HEK293T ELG1-luciferase reporter, luminescence, 16 h; DNA damage induced by 5-fluorouridine; Potency, µM (top dose mostly 46.1 µM), inactives show at the highest dose activity change, negative = inhibition, hits mostly inhibitors; hit rate 2.3% among 330,000; note: nearly all actives have a fitted effect of over 55% in size
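HEK293T cells expressing luciferase-tagged ELG1 (2,000/well) received 5-Fluorouridine plus compound or DMSO for 16 hr at 37 °C. Luciferase was read by ONE-Glo luminescence after 30 min at room temperature.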
DT40 TDP1 CPT = growth inhibition of DT40 Tdp1-/-;hTDP1 cells with camptothecin (screen for TDP1 inhibitors). Potency, µM (titrated, usually from 46.2 µM), without a hit: top-dose activity change, negative = growth inhibition, hits mostly inhibitors. hit rate 12% among 420,000. chicken DT40 Tdp1-/-;hTDP1 cells + 20 nM CPT, ATP luminescence, 48 h; note: nearly all actives have a fitted effect of over 55% in size
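Chicken DT40 Tdp1-/- cells complemented with human TDP1, 400 cells/well, exposed to compounds plus 20 nM camptothecin for at least 48 h at 37 C; viability read as ATP content by CellTiter-Glo luminescence.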
RORgamma inh = blocks mouse ROR gamma transcriptional activity | P51450 | Drosophila S2 Gal4-RORgamma UAS-luciferase reporter, 20 h | Potency, µM (highest dose often 53.6 µM), without a hit: at the top dose activity change, negative = inhibition, hits mostly inhibitors | hit rate 5.4% among 310,000 | AID 2551; note: nearly all actives have a fitted effect of over 60% in size
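ROR gamma transcriptional activity was tracked as Gal4-UAS luciferase output in stably transfected Drosophila Schneider cells, with compound added 1 hr before 700 uM copper sulfate induction and a 20 hr ambient-temperature incubation.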
DT40 TDP1 no CPT = qHTS for Inhibitors of human tyrosyl-DNA phosphodiesterase 1 (TDP1): qHTS in cells in absence of CPT; DT40 Tdp1-/- hTDP1 cells, no CPT, ATP luminescence, 48 h; Potency, µM (top dose mostly 46.2 µM), for the others: at the highest dose activity change, negative = growth inhibition, actives largely listed as inhibitors; hit rate 15% among 420,000; AID 686978, 2013; note: nearly all actives have a fitted effect of over 55% in size
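Chicken DT40 Tdp1-/- cells stably complemented with human TDP1 were seeded at 400 cells/well with DMSO in place of 20 nM camptothecin. After compound pinning, cells grew at least 48 hr at 37 °C; viability read by CellTiter-Glo luminescence.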
ALOX12 inh = inhibitors of human 12S-lipoxygenase ALOX12. P18054. purified 12hLO, xylenol orange hydroperoxide absorbance. Potency, µM (top dose mostly 108 µM), for inactives: at the highest dose activity change, negative = inhibition, most hits filed as inhibitors. hit rate 1.1% among 580,000. AID 1671190
Target sequence (P18054 whole entry, looked up): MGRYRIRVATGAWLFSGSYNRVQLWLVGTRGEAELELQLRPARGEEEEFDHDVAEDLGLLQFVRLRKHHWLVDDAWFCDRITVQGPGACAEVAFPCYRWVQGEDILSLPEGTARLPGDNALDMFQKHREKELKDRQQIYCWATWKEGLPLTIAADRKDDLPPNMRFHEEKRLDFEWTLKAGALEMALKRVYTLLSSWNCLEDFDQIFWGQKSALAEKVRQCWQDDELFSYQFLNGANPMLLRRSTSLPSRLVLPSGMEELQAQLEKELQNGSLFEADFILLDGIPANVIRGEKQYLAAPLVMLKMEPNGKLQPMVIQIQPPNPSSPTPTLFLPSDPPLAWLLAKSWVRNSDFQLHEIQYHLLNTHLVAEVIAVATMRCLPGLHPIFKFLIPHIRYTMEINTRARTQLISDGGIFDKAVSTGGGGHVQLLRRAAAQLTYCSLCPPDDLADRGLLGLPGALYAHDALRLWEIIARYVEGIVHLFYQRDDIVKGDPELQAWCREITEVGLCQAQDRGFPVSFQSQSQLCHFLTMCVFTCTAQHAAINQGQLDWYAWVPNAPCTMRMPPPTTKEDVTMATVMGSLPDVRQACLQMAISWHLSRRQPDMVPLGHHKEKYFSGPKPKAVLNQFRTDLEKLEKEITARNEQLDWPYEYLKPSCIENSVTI
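Purified human 12hLO at 150 nM in 25 mM Hepes, 0.01% Triton X-100, pH 7.0, preincubated 15 min at room temperature with compound. Reaction started with 40 uM arachidonic acid, 30 min at room temperature. Hydroperoxide measured by Fe-xylenol orange, 573/405 nm absorbance ratio.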
VP16 counter = counter-screen for ROR gamma inhibitors: Gal4-VP16 reporter | Drosophila S2 Gal4-VP16 UAS-luciferase, luminescence, 20 h | Potency, µM (titrated, usually from 53.6 µM), without a hit: top-dose activity, negative = inhibition, actives largely listed as inhibitors | hit rate 3.5% among 310,000 | AID 2546;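 note: Gal4-VP16 expression switched on by copper sulfate through the metallothionein promoter; nearly all actives have a fitted effect of over 50% in size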
* hit, by the source's call; ? = inconclusive; · = not tested or not shown; [ ] = another dose, or the depositor's remark. Calls come from the whole dose curve; as a rule, active = well fitted curve in the direction sought with a large enough effect; inconclusive = small, poorly fitted or top-dose-only effect, or another doubt; inactive = no such curve, though single readings can be large; an effect the other way counts as inactive or inconclusive. % is set by controls: 0 for no effect and ±100 for the full control effect; potency is the fitted concentration of half-maximal effect.

SMILES | ELG1 repair inh | DT40 TDP1 CPT | RORgamma inh | DT40 TDP1 no CPT | ALOX12 inh | VP16 counter
COc1cc(/C=N/NC(=S)Nc2cccc(Cl)c2C)ccc1OCC(=O)N1CC(C)OC(C)C1 (stereo not given) | ? | 15µM* | 1.6µM* | 15µM* | 45µM* | 2.5µM*
O=C(O)C1(Oc2ccc3ncccc3c2)CCN(Cc2cccnc2)CC1 | · | · | · | · | 21% | ·
Cc1cc(C2=NNC(=NCCc3ccccc3)SC2)c(C)n1-c1c(C)n(C)n(-c2ccccc2)c1=O | -10% | -6% | 10% | -11% | ? | 1%
COc1ccc(C(=O)NCc2nc3ccccc3[nH]2)cc1OC | -23% | -17% | -5% | -29% | 21%[57.4 µM] | 7%
OCCNc1ncnc2c1cnn2Cc1ccccc1 | -1% | -9% | 3% | 7% | 13% | 5%
COC(=O)c1c(SCC(=O)Nc2cc(C)cc(C)c2)[nH]c2ccccc2c1=O | · | 23µM* | · | ? | -18% | ·
C=CCn1c(O)c(N=Nc2nc3ccccc3c(=O)n2-c2ccccc2)c2ccccc21 | -28% | -30% | ? | 12µM* | 9% | -24%
Cc1ccc(-c2[nH]nc3c2C(c2ccsc2)C(C#N)=C(N)O3)cc1 (stereo not given) | 14% | -6% | -15% | -28% | ? | -11%
COc1ccc(NC(=C(C#N)C#N)C(F)(F)Cl)cc1 | · | · | · | · | -11% | ·
COc1ccc2c(c1)OC[C@H]1[C@H]2N2C(=O)CN(Cc3ccccc3)C(=O)[C@@]2(C)[C@H]1c1ccccc1 | · | 18µM* | · | ? | -4% | ·
CCc1ccc(Nc2nc3ccccc3c3nnc(C)n23)cc1 | · | 8.2µM* | · | 10µM* | ? | ·
COc1cc(NC(=S)NCCc2ccccc2)c(OC)cc1NC(=O)C(C)C | -17% | -30% | ? | -13% | ? | -28%
COC(=O)c1sccc1S(=O)(=O)N(CC(=O)Nc1cc(F)ccc1F)c1ccc(C)c(C)c1 | · | ? | · | 13µM* | -11% | ·
O=[N+]([O-])c1cccnc1C1OCCO1 | · | 18% | · | 2% | -26% | ·
C/C(CC(=O)Nc1cc(C)ccn1)=N\NC(=O)c1ccc(C(C)(C)C)cc1 | 0% | ? | 11µM* | -29% | 4% | -16%
Cc1cccc(Oc2ccc(NC(=O)c3ccc4c(c3)NC(=O)CS4)cc2)c1 | · | · | · | · | -14% | ·
Cc1nc(-c2cnn(-c3ccccc3)c2)c2cc(C)oc2n1 | ? | ? | 1% | 18µM* | 4% | 1%
Cc1csc(NC(=O)Cc2nn(C)c(=O)c3ccccc23)n1 | ? | 10µM* | 3% | 8.2µM* | -20% | ?
Cc1ccc(CNC(=O)N2CCC3(CC2)Nc2ccccc2-n2cccc23)cc1 | · | · | · | · | -17% | ·
Cc1ccc(Cl)cc1N1CCN(C(=O)CN2CC3CC(C2)[C@H]2CCCC(=O)N2C3)CC1 (stereo not given in full) | · | · | · | · | 48% | ·
O=S(=O)(c1cc(Cl)ccc1Cl)N1CCc2ccccc21 | -1% | ? | -4% | ? | 0% | -2%
Cc1ccc(C)c(CNC(=O)c2ccc3c(c2)nc2n3CCOC2)c1 | · | -3% | · | -23% | 0% | ·
CCOc1ccccc1C(=O)NC(C(=O)OCC(C)C)C(C)C (stereo not given) | · | · | · | · | -7% | ·
Cc1ccc(NC(=O)c2ccc(Cl)cc2Cl)nc1 | · | · | · | · | 1% | ·
Cn1c2c(c(=O)n(C)c1=O)C(NC(=O)c1cccs1)(C(F)(F)F)C(=O)N2 (stereo not given) | 4% | 3% | 40% | -6% | 0% | 4%
SMILES | ELG1 repair inh | DT40 TDP1 CPT | RORgamma inh | DT40 TDP1 no CPT | ALOX12 inh | VP16 counter
CCN(CC)C(=O)[C@H]1C[C@H](CC(=O)NCc2cccc(C(F)(F)F)c2)C(=O)N2CCc3c([nH]c4cc(CCC(=O)N(C)C)ccc34)[C@]12C | -10% | ? | · | ? | -1% | ·
COc1ccc(N(Cc2cc3cc(OC)ccc3[nH]c2=O)S(=O)(=O)c2ccc(NC(C)=O)cc2)cc1 | ? | 16µM* | -7% | 8.2µM* | -17% | 1%
Cc1ccccc1NCC(=O)N=Nc1c(O)[nH]c2ccc([N+](=O)[O-])cc12 | -1% | ? | -31% | ? | -6% | -27%
COc1cccc(CN(CC(=O)NC2CCCC2)C(=O)CCC(=O)Nc2cc(C)on2)c1 | 0% | -2% | -7% | -12% | 21% | -3%
O=C(c1ccc(Cl)c(S(=O)(=O)N2CCCCCC2)c1)N1CCCCC1 | -4% | -24% | 11% | -18% | -4% | -6%
N#Cc1ccccc1NC(=O)C(=O)NCC(c1cccnc1)N1CCc2ccccc21 (stereo not given) | · | 21µM* | · | 16µM* | -4% | ·
COc1ccccc1NC(=O)c1ccc(-c2nn(C)c(=O)c3ccccc23)cc1 | ? | ? | -19% | 21µM* | 0% | 4%
CC(C)OC(=O)NCCOC(N)=O | · | · | · | · | 13% | ·
COc1ccc(CCNc2cc(C)nc3c(-c4ccccc4)c(C)nn23)cc1OC | 21µM* | ? | 1% | 16µM* | 7% | -6%
COCCNC(=O)C[C@@H]1C[C@H]2O[C@H](CNC3Cc4ccccc4C3)[C@@H](O)[C@H]2O1 | · | · | · | · | 36%[176 µM] | ·
CCN(CC)CCC(=O)N1c2ccccc2Sc2ccc(NC(=O)OC)cc21 | 9% | -1% | -15% | 0% | 28µM* | -11%
CC(C)c1ccc(NC(=O)C2Cc3c(-c4ccc5c(c4)OCO5)ccnc3O2)cc1 (stereo not given) | · | ? | · | 15µM* | ? | ·
CC1CCN(c2ccc(-c3cccc(NC(=O)NC(C)C)c3)nn2)CC1 | · | · | · | · | 16% | ·
CCN(CC)C(=O)[C@H]1C[C@H](CC(=O)NCc2ccc(OC)c(OC)c2)C(=O)N2CCc3c([nH]c4cc(CCC(=O)N(C)C)ccc34)[C@]12C | 4% | 2% | · | 1% | 1% | ·
Cc1ccc(S(=O)(=O)NC2CC2)cc1C(=O)Nc1ccccc1C(=O)NC1CC1 | · | · | · | · | 14% | ·
